The text below walks through data of PubChem BioAssay (NCI).

Assay in all cases: NCI-60 one-dose screen, 48 h (100 = growth as untreated, 0 = no growth, -100 = all killed)
Holding throughout (conditions): 10 µM unless noted

Assay [1] relates to NCI-H23 lung.
Assay [2] relates to NCI-H226 lung.
The test system of assay [3] is NCI-H322M lung.
The subject of assay [4] is HOP-62 NSCLC.
For assay [5], the system named is NCI-H460 lung.
Assay [6] concerns HOP-92 NSCLC.
Assay [7] concerns NCI-H522 lung.
In assay [8] the test system is A549/ATCC NSCLC.
In assay [9] the test system is 786-0 renal.
The subject of assay [10] is COLO 205 colon.

Compounds without any hit were thinned out: in the full panel of roughly 83,000, 20% have a hit.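 Activity criterion: percent growth below 10, measured after cells in 96-well plates were exposed to a single compound concentration for 48 hours.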 Values without a mark were called inactive. Calls of active or inactive are those of the source.

As to `CNCCCNc1ccnc2cc(Cl)ccc12`, the growth in [1] is -50.4% (active); in assay [2] it was -17.6% (active); in assay [3], -40.7% (active); in [4], -27.1% (active); in assay [5], -28.2% (active); in assay [6] it was -17.9% (active). Also, the growth in [7] is -62.3% (active); in assay [8], 1.29% (active); in assay [9], 3.83% (active); in [10] it was -88.9% (active).

`COc1ccc(NC(=O)/C=C/c2ccc(NC(=O)N3CCCC3)cc2)cn1`: the growth in assay [1] was 105%; in assay [2] it was 96.6%; in assay [3] it was 106%; in assay [4] it was 104%; in assay [5], 105%; in assay [6], 103%. Further, the growth is 95.9% in [7], 100% in assay [8], 109% in assay [9] and 112% in assay [10].

As to `CCN1CCN(Cc2ccc(NC(=O)c3nc4ccc5[nH]ncc5c4c4c3CCCC4)cc2C(F)(F)F)CC1`, the growth in assay [1] was 74.6%; in assay [2], 60.3%; in [3] it was 2.39% (active); in assay [4], -29.8% (active); in assay [5], -73.4% (active); in [6], 44.9%. Also, the growth was -76.9% (active) in assay [7], 6.07% (active) in assay [8], -88.6% (active) in assay [9] and -76.7% (active) in [10].

`CCCc1n(Cc2ccc3ccccc3c2)c2ccccc2[n+]1Cc1ccc2ccccc2c1`: the growth in [1] is -12.9% (active); in [2], -4.44% (active); in assay [3], 4.72% (active); in [4] it was -55.4% (active); in assay [5], -76.1% (active); in assay [6] it was -48.1% (active). Further, the growth was -60.2% (active) in assay [7], -19.4% (active) in assay [8], -85.2% (active) in assay [9] and -77% (active) in [10].

With `O=c1cc(N2CCOCC2)oc2c(-c3ccc4c(c3)OCCO4)csc12`, the growth was 31.9% in assay [1]; 11.6% in [2]; 19.8% in assay [3]; 15.5% in [4]; 22% in [5]; 11.9% in [6]. For the same compound, the growth was 28.8% in assay [7], 12.9% in assay [8], 9.88% (active) in [9] and 5.88% (active) in assay [10].

For the compound `COc1ccc(Sc2[nH]c(C=O)c3ccccc23)cc1`, the growth in assay [1] was 73.3%; in assay [2] it was 72.5%; in [3], 46.8%; in [4] it was 71%; in [5], 6.72% (active); in assay [6] it was 53.8%. The growth in assay [7] was 75.2%; in [8], 34.5%; in assay [9], 70.1%; in assay [10], -0.0496% (active).

For `C=CCn1c(C)nc2cc(Nc3nc(N4CCCC4)nc4nc[nH]c34)ccc21`, the growth is 52.4% in assay [1]; 58.9% in assay [2]; 50.9% in assay [3]; 50.6% in assay [4]; 0.371% (active) in [5]; -39.5% (active) in [6]. The growth in assay [7] was 56.3%; in assay [8], 46.3%; in assay [9], -76.1% (active); in assay [10], 73.4%.

`CCCCCCCCCCCCCCCCS(=O)(=O)Nc1cc(C(=O)NN)cc(C(=O)NN)c1`: the growth was 99.1% in assay [1]; 73.1% in assay [2]; 56.9% in assay [3]; 76.1% in assay [4]; 95.6% in [5]; 92.2% in [6]. Besides, the growth in assay [7] was 78.4%; in assay [8], 91.8%; in assay [9] it was 96.2%; in [10], 83.2%.

On to `O=C1C=CC(=O)N1c1cccc(N2C(=O)C=CC2=O)c1`, for which the growth in assay [1] is 98.7%; in [2], 111%; in assay [3], 116%; in [4], 114%; in [5] it was 119%; in assay [6] it was 94.9%. Further, the growth in assay [7] is -73.1% (active); in [8], 101%; in assay [9], 108%; in assay [10], -48.1% (active).

Take `Oc1c(-c2cc(C(F)(F)F)[nH]n2)cc(Cl)c(OCc2ccc(Cl)cc2)c1-c1ccc(Cl)c(C(F)(F)F)c1`: the growth in [1] is 6% (active); in assay [2] it was -13.2% (active); in assay [3], 8.73% (active); in assay [4] it was -20.9% (active); in assay [5], 7.68% (active); in assay [6], -12.1% (active). The growth is -2.6% (active) in assay [7], 11.6% in [8], -21.4% (active) in [9] and -38.8% (active) in assay [10].

With `CN(C)c1ccc(/C=N/Nc2nnc3n2N=C(c2ccc(Cl)cc2)CS3)cc1`, the growth is 102% in assay [1]; 85% in assay [2]; 102% in assay [3]; 104% in assay [4]; 93.4% in [5]; 94.5% in [6]. The growth is 87.5% in assay [7], 81.3% in assay [8], 88.1% in [9] and 105% in [10].

Regarding `O=C1C(Cl)=C(N/N=c2/[nH][nH]/c(=N/NC3=C(Cl)C(=O)c4ccccc4C3=O)c3ccccc23)C(=O)c2ccccc21`, the growth was 82.5% in assay [1]; 74.8% in [2]; 58.4% in [3]; -10.5% (active) in [4]; 81.4% in [5]; 117% in [6]. Further, the growth in [7] is 30.1%; in assay [8], 94.6%; in assay [9], 96%; in [10] it was 52.5%.

Consider `COc1ccc(Nc2ncnc3c2sc2nc(C)cc(C)c23)cc1`, for which the growth was 111% in assay [1]; 103% in [2]; 102% in [3]; 107% in assay [4]; 97.9% in assay [5]; 130% in [6]. Also, the growth is 99.9% in assay [7], 96% in assay [8], 93.9% in assay [9] and 111% in [10].
